Assay results published in PubChem BioAssay (EPA / NIEHS).
Records with an inconclusive call do not appear. Activity calls are given as the source filed them. How the source made its calls, unless noted: active means hit-call score of the fitted dose curve at least 0.9, where 1 is the maximum; inactive means score below 0.9.

What was measured:
[1] = target: Nucleoli Translocation, AR (gene 367) (UniProt P10275); experiment: UPITT_HCI_U2OS_AR_TIF2_Nucleoli_Antagonist: University of Pittsburgh U2OS Androgen Receptor-Transcriptional Intermediary Factor 2 (AR-TIF2) Antagonism High Content Imaging Assay for Nucleoli Translocation (AID 2283997; active means hit-call score of the fitted dose curve at least 0.9, where 1 is the maximum)
How it was run: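 Compounds are added at 20 uM final concentration in 0.2% DMSO to U2OS cells carrying AR-RFP and TIF2-GFP fusions. Nucleolar AR-RFP fluorescence is then quantified by automated imaging. Antagonism is fitted positively against DHT baseline.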

[2] = target: Nucleoli Translocation, AR (gene 367) (UniProt P10275); experiment: UPITT_HCI_U2OS_AR_TIF2_Nucleoli_Agonist: University of Pittsburgh U2OS Androgen Receptor-Transcriptional Intermediary Factor 2 (AR-TIF2) Agonism High Content Imaging Assay for Nucleoli Translocation (AID 2283998; active means hit-call score of the fitted dose curve at least 0.9, where 1 is the maximum)
How it was run: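 Readout is red (AR-RFP) fluorescence localized to nucleoli, measured by high-content imaging and analysed for increase relative to DMSO. Compound series spanned 0.195 to 50 uM final in 0.5% DMSO.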

[3] = target: Ratio of Nucleoli Translocation and Cytoplasm, AR (gene 367) (UniProt P10275); experiment: UPITT_HCI_U2OS_AR_TIF2_Nucleoli_Cytoplasm_Ratio_Antagonist: University of Pittsburgh U2OS Androgen Receptor-Transcriptional Intermediary Factor 2 (AR-TIF2) Antagonism High Content Imaging Assay for Ratio of Nucleoli Translocation and Cytoplasm (AID 2283999; active means hit-call score of the fitted dose curve at least 0.9, where 1 is the maximum;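 further: antagonists lower the DHT-driven ratio of nucleolar to cytoplasmic red signal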)
How it was run: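 This antagonist-mode endpoint tracks AR-RFP localisation, the nucleolus-to-cytoplasm intensity ratio, in TIF2-GFP-coexpressing U2OS cells. DMSO stays at or below 0.5%; testing spans 20 uM single-dose and 0.195–50 uM series, with DHT setting the activity baseline.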

DIO1 (gene 1733) = experiment: CCTE_GLTED_hDIO1: CCTE's human Deiodinase 1 (DIO1) Inhibition Assay, Great Lakes Toxicology and Ecology Division (GLTED) Lab (AID 2283987; active means hit-call score of the fitted dose curve at least 0.9, where 1 is the maximum;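 further: isolated human DIO1 enzyme in a cell-free setup rather than cells; enzyme activity read as free iodide liberated from substrate via Sandell-Kolthoff colorimetry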)
How it was run: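 Inhibition of human deiodinase 1 is scored as reduced iodide liberation after a 3 h enzyme–chemical incubation, detected colorimetrically by the Sandell-Kolthoff reaction against DMSO controls.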

[4] = TOX21_TRB_BLA_Antagonist_Followup_viability: Viability Assessment in the Tox21 Thyroid Hormone Receptor beta Antagonism Beta-lactamase (BLA) Follow-Up Assay (AID 2283961; active means hit-call score of the fitted dose curve at least 0.9, where 1 is the maximum)
How it was run: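 TRβ-bla HEK293T (human TRβ LBD fused to GAL4 DBD), 3,000 cells/well, 2% charcoal-stripped FBS, phenol red-free medium; 18 h compound exposure, 37C; CellTiter-Glo 30 min RT; luminescence, loss-of-signal readout.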

THRB (gene 7068) = THRB (gene 7068) (UniProt P10828); experiment: TOX21_TRB_COA_Antagonist_Followup_ratio: Tox21 Thyroid Hormone Receptor beta Antagonism through Coactivator Recruitment Follow-Up Assay, Ratio (AID 2283967; active means hit-call score of the fitted dose curve at least 0.9, where 1 is the maximum)
How it was run: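 GST-TRb LBD 5.0 nM + 0.10% BSA, compound added; fluorescein-SRC-2 peptide 200 nM, Tb-anti-GST Ab 2 nM. TR-FRET, ex 340 / em 520:495 ratio. Norm: DMSO 0%, T3 100%.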

[5] = target: Retinoic acid receptor RXR-alpha (Homo sapiens) (UniProt P19793); experiment: TOX21_TR_RXR_BLA_Antagonist_Followup_ratio: Tox21 Thyroid Hormone Receptor beta Retinoid X Receptor alpha (RXRa) Antagonism Beta-lactamase (BLA) Follow-Up Assay, Ratio (AID 2283972; active means hit-call score of the fitted dose curve at least 0.9, where 1 is the maximum)
How it was run: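 HEK293T RXRa-bla, 2% charcoal-stripped FBS medium, 16 h compound exposure at 37C, qHTS 11 conc x3. CCF4 FRET ratio ch2/ch1 (460:530), DMSO = baseline, loss-of-signal fit.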

[6] = TOX21_TR_RXR_BLA_Antagonist_Followup_viability: Viability Assessment in the Tox21 Thyroid Hormone Receptor beta Retinoid X Receptor alpha (RXRa) Antagonism Beta-lactamase (BLA) Follow-Up Assay (AID 2283979; active means hit-call score of the fitted dose curve at least 0.9, where 1 is the maximum)
How it was run: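 RXRa-bla HEK293T cells (2,500/well, phenol red-free DMEM, 2% charcoal-stripped FBS) were attached 5 h, then exposed to compounds at 11 concentrations in triplicate for 16 h at 37C. Viability measured by CellTiter-Glo ATP luminescence, bidirectional fitting versus DMSO.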

[7] = CCTE_Harrill_HTTr_Viability_DMEM_6hr: (Pilot) CCTE's 6-hour Cell Viability Assessment for the High-Throughput Transcriptomics (HTTr) Platform, in MCF-7 cells cultured in DMEM + 10% fetal bovine serum, Harrill Lab (AID 2283973)
How it was run: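 Propidium iodide uptake imaged by high-content analysis after six hours of chemical treatment in an eight-concentration series. Cells: MCF-7 grown in DMEM with 10% fetal bovine serum; DMSO as baseline.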

[8] = CCTE_Harrill_HTTr_Viability_DMEM_12hr: (Pilot) CCTE's 12-hour Cell Viability Assessment for the High-Throughput Transcriptomics (HTTr) Platform, in MCF-7 cells cultured in DMEM + 10% fetal bovine serum, Harrill Lab (AID 2283974)
How it was run: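 Propidium iodide dye exclusion imaged by high-content microscopy after 12 h chemical exposure (eight concentrations) of MCF-7 cells grown in DMEM plus 10% FBS; values fitted in both directions relative to DMSO.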

[9] = CCTE_Harrill_HTTr_Viability_DMEM_24hr: (Pilot) CCTE's 24-hour Cell Viability Assessment for the High-Throughput Transcriptomics (HTTr) Platform, in MCF-7 cells cultured in DMEM + 10% fetal bovine serum, Harrill Lab (AID 2283975)
How it was run: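 Pilot study: propidium iodide dye exclusion, imaged by high content microscopy, after 24 h compound exposure (eight concentrations) in MCF-7 cultured in DMEM + 10% fetal bovine serum; DMSO served as negative control and baseline.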

[10] = CCTE_Harrill_HTTr_Viability_PRF_DMEM_6hr: (Pilot) CCTE's 6-hour Cell Viability Assessment for the High-Throughput Transcriptomics (HTTr) Platform, in MCF-7 cells cultured phenol red-free DMEM + 10% charcoal-stripped fetal bovine serum, Harrill Lab (AID 2283976)
How it was run: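 Membrane integrity by high-content imaging of propidium iodide uptake, six hours after dosing with eight concentrations. Cells: MCF-7 grown in phenol red-free DMEM plus 10% charcoal-stripped serum; DMSO serves as baseline for bidirectional fits.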

[11] = CCTE_Harrill_HTTr_Viability_PRF_DMEM_12hr: (Pilot) CCTE's 12-hour Cell Viability Assessment for the High-Throughput Transcriptomics (HTTr) Platform, in MCF-7 cells cultured in phenol red-free DMEM + 10% charcoal-stripped fetal bovine serum, Harrill Lab (AID 2283977)
How it was run: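 Membrane integrity was scored via propidium iodide dye exclusion imaging, fitted in both directions relative to DMSO. Compounds ran as eight-point dilutions for 12 hours on MCF-7 grown in phenol red-free DMEM plus 10% charcoal-stripped serum.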

[12] = CCTE_Harrill_HTTr_Viability_PRF_DMEM_24hr: (Pilot) CCTE's 24-hour Cell Viability Assessment for the High-Throughput Transcriptomics (HTTr) Platform, in MCF-7 cells cultured in phenol red-free DMEM + 10% charcoal-stripped fetal bovine serum, Harrill Lab (AID 2283980)
How it was run: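 Propidium iodide exclusion imaged at 24 h after dosing scores viability; cells were MCF-7 grown in phenol red-free DMEM plus 10% charcoal-stripped serum, tested in eight concentrations, fitted in both directions against DMSO.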

[13] = CCTE_Harrill_HTTr_Apoptosis_DMEM_6hr: (Pilot) CCTE's 6-hour Apoptosis Assessment for the High-Throughput Transcriptomics (HTTr) Platform, in MCF-7 cells cultured in DMEM + 10% fetal bovine serum, Harrill Lab (AID 2283981)
How it was run: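 MCF-7 cells grown in DMEM + 10% FBS were exposed for 6 hours to an eight-point dilution series. CellEvent Caspase 3/7 Green signal was imaged; activity fitted bidirectionally against DMSO.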

[14] = CCTE_Harrill_HTTr_Apoptosis_DMEM_12hr: (Pilot) CCTE's 12-hour Apoptosis Assessment for the High-Throughput Transcriptomics (HTTr) Platform, in MCF-7 cells cultured in DMEM + 10% fetal bovine serum, Harrill Lab (AID 2283982)
How it was run: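 Caspase-3/7 activity was measured by high-content imaging (CellEvent Caspase 3/7 Green) after a 12-hour exposure of MCF-7 cells grown in DMEM with 10% FBS. Eight-point concentration series, fitted bidirectionally against vehicle.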

[15] = CCTE_Harrill_HTTr_Apoptosis_DMEM_24hr: (Pilot) CCTE's 24-hour Apoptosis Assessment for the High-Throughput Transcriptomics (HTTr) Platform, in MCF-7 cells cultured in DMEM + 10% fetal bovine serum, Harrill Lab (AID 2283983)
How it was run: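 Caspase-3/7 activity read by high-content imaging (CellEvent Green reagent) 24 h after dosing. MCF-7 cells grown in DMEM with 10% FBS received an eight-point concentration series; fits were bidirectional versus DMSO.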

[16] = CCTE_Harrill_HTTr_Apoptosis_PRF_DMEM_6hr: (Pilot) CCTE's 6-hour Apoptosis Assessment for the High-Throughput Transcriptomics (HTTr) Platform, in MCF-7 cells cultured phenol red-free DMEM + 10% charcoal-stripped fetal bovine serum, Harrill Lab (AID 2283984)
How it was run: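 Caspase-3/7 activity (CellEvent Green) read by high-content imaging 6 h after dosing, eight concentrations. Cells: MCF-7, phenol red-free DMEM with 10% charcoal-stripped serum. Curves fit both directions against DMSO.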

[17] = CCTE_Harrill_HTTr_Apoptosis_PRF_DMEM_12hr: (Pilot) CCTE's 12-hour Apoptosis Assessment for the High-Throughput Transcriptomics (HTTr) Platform, in MCF-7 cells cultured in phenol red-free DMEM + 10% charcoal-stripped fetal bovine serum, Harrill Lab (AID 2283985)
How it was run: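 Caspase-3/7 activity by CellEvent Green high content imaging after 12 h compound exposure (eight concentrations) in MCF-7 grown in phenol red-free DMEM plus 10% charcoal-stripped serum; DMSO as baseline.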

[18] = CCTE_Harrill_HTTr_Apoptosis_PRF_DMEM_24hr: (Pilot) CCTE's 24-hour Apoptosis Assessment for the High-Throughput Transcriptomics (HTTr) Platform, in MCF-7 cells cultured in phenol red-free DMEM + 10% charcoal-stripped fetal bovine serum, Harrill Lab (AID 2283986)
How it was run: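 Eight concentrations tested for 24 h on MCF-7 grown in charcoal-stripped serum, phenol red-free DMEM. High content imaging of CellEvent Caspase 3/7 Green signal gives apoptosis read-out, fitted both ways relative to DMSO.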

Measured: AC50

Nucleoli Translocation, AR (gene 367), sequence (P10275 whole entry, looked up, the tested form may be a part): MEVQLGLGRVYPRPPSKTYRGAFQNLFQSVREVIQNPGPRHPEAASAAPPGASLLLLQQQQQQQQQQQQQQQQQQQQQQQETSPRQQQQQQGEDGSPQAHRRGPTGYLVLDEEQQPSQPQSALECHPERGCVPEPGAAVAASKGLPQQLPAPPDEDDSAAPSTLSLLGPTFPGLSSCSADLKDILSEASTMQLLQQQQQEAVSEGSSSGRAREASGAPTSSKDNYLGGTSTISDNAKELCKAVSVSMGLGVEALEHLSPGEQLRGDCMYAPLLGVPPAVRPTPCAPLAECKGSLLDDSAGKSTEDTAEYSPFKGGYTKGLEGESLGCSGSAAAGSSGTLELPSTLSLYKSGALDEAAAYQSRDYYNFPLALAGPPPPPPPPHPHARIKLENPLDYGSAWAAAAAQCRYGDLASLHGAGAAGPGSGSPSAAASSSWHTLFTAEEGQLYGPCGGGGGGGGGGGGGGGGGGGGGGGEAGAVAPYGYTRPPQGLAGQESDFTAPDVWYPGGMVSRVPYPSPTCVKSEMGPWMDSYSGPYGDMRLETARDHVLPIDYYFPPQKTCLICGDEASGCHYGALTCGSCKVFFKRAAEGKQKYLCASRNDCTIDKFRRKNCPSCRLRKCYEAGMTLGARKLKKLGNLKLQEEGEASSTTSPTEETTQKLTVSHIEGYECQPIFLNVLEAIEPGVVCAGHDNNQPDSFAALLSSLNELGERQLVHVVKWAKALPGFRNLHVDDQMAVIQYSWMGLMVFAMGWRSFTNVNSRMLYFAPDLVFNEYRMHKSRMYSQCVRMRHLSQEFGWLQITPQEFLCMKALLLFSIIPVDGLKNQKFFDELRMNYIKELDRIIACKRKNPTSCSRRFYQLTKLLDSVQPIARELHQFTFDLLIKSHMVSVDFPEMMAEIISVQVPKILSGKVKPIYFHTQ
Ratio of Nucleoli Translocation and Cytoplasm, AR (gene 367), sequence (P10275 whole entry, looked up): as the sequence (P10275 whole entry, looked up, the tested form may be a part) above
Retinoic acid receptor RXR-alpha (Homo sapiens), sequence (P19793 whole entry, looked up): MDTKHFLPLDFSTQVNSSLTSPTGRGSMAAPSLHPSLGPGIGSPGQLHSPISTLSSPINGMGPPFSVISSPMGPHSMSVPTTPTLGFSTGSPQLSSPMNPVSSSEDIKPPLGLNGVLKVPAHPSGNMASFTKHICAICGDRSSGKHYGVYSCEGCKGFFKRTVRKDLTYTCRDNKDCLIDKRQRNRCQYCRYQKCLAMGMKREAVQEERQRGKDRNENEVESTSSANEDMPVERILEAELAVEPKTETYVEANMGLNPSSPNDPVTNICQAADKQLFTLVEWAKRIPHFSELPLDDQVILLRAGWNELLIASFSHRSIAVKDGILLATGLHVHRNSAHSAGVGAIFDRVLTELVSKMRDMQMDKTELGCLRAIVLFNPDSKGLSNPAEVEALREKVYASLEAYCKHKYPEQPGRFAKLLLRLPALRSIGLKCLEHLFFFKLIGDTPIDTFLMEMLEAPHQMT
THRB (gene 7068), sequence (P10828 whole entry, looked up, the tested form may be a part): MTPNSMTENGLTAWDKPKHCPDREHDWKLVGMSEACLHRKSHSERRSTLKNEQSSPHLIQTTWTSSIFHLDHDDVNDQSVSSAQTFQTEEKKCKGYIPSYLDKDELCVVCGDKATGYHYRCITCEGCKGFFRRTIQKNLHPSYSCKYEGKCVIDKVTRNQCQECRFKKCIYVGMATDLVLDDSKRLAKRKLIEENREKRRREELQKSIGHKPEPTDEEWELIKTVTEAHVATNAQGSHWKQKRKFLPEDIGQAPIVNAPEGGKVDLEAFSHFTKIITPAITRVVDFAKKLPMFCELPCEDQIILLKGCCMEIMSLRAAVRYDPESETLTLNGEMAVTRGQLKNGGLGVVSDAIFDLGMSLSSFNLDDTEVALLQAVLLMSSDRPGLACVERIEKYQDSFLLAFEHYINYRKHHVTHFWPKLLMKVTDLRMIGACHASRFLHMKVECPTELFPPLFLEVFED

CCOc1cc(C(C)(C)C)ccc1C1COC(c2c(F)cccc2F)=N1 (centres undefined)
inactive: [1]

CC(C)N1C(=O)N(c2ccccc2)CSC1=NC(C)(C)C
inactive: [1] | [2] | [3]

CCCCOCN(C(=O)CCl)c1c(CC)cccc1CC
active: DIO1 (gene 1733) 37.9 µM | [1] 19 µM | [3] 11 µM
inactive: [2]

CCCCC(O)(Cn1cncn1)c1ccc(Cl)cc1Cl (centres undefined)
active: [1] 62.7 µM | [2] 78.4 µM
inactive: [3]

Nc1c(Cl)c(F)nc(OCC(=O)O)c1Cl
inactive: [2] | [3]

CCOc1nc(F)cc2nc(S(=O)(=O)Nc3c(Cl)cccc3Cl)nn12
active: DIO1 (gene 1733) 38.8 µM

CO/N=C(/C1=NOCCO1)c1ccccc1Oc1ncnc(Oc2ccccc2Cl)c1F
inactive: THRB (gene 7068) | [5]
active: [4] 38.3 µM | [6] 52 µM

COCc1cnc(C2=NC(C)(C(C)C)C(=O)N2)c(C(=O)O)c1 (centres undefined)
inactive: [1] | [2]

CC1(C)C(C=C(Cl)Cl)C1C(=O)OC(C#N)c1cccc(Oc2ccccc2)c1 (centres undefined)
not listed: [1] | [2] | [3] | DIO1 (gene 1733) | [4] | THRB (gene 7068) | [5] | [6]
inactive: all other assays above

COC(=O)N(C(=O)N1CO[C@@]2(C(=O)OC)Cc3cc(Cl)ccc3C2=N1)c1ccc(OC(F)(F)F)cc1
inactive: [1] | [3]

Cc1c(COC(=O)[C@@H]2[C@H](/C=C(\Cl)C(F)(F)F)C2(C)C)cccc1-c1ccccc1
not listed: [1] | [2] | [3] | DIO1 (gene 1733) | [4] | THRB (gene 7068) | [5] | [6]
inactive: all other assays above

Cc1cnc(C2=NC(C)(C(C)C)C(=O)N2)c(C(=O)O)c1 (centres undefined)
inactive: [1] | [2]

COc1ccc(-c2ccccc2)cc1NNC(=O)OC(C)C
inactive: [1] | [2] | [3]

O=C1C2CC=CCC2C(=O)N1SC(Cl)(Cl)Cl (centres undefined)
active: DIO1 (gene 1733) 53.8 µM

OC(c1ccc(Cl)cc1)(c1ccc(Cl)cc1)C(Cl)(Cl)Cl
active: DIO1 (gene 1733) 70.4 µM

CCOC(=O)C(C)OC(=O)c1cc(Oc2ccc(C(F)(F)F)cc2Cl)ccc1[N+](=O)[O-] (centres undefined)
not listed: [1] | [2] | [3] | DIO1 (gene 1733) | [4] | THRB (gene 7068) | [5] | [6]
inactive: all other assays above

Clc1cccc(C(Cl)(Cl)Cl)n1
inactive: [1] | [2]

CC1(C)CCC(=Cc2ccc(Cl)cc2)C1(O)Cn1cncn1 (centres undefined)
inactive: [3]
active: [1] 2.9 µM | [2] 9.87 µM

C=CCOC(=O)C(C)(C)OC(=O)c1cc(-n2c(=O)cc(C(F)(F)F)n(C)c2=O)ccc1Cl
not listed: [1] | [2] | [3] | DIO1 (gene 1733) | [4] | THRB (gene 7068) | [5] | [6]
inactive: all other assays above

CCOP(=O)(OCC)Oc1nc(Cl)c(Cl)cc1Cl
inactive: [1]

COC(=O)c1c(C(F)F)nc(C(F)(F)F)c(C2=NCCS2)c1CC(C)C
inactive: [1] | [2]

COP(=S)(OC)SCn1nnc2ccccc2c1=O
inactive: [2] | [3]
active: DIO1 (gene 1733) 47.3 µM | [1] 31.4 µM
